CHO-K1 Ca antag – nonselective inhibitor or artifact in parental CHO-K1 cells. ATP-induced calcium, Fluo-8 fluorescence. 360,000 tested, 0.6% active. inhibition, % at 3 µM;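 active means inhibition above a per-plate cutoff, the plate's mean sample inhibition plus 3 SD, cut at about 24% in these data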
CHO-K1 Ca ag – counter-screen for M1 agonists: effect in parental CHO-K1 cells. Fluo-8 calcium fluorescence; scaled to maximal ATP response, vehicle zero. activation, % at 3 µM. 360,000 tested, 0.48% active. AID 602248; in the data active means activation above about 15%;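 further: untransfected CHO-K1 host cells lacking M1 receptor as counterscreen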
CHO-K1 Ca PAM – nonselective activator or artifact in parental CHO-K1 calcium assay | ATP EC20, Fluo-8 calcium fluorescence; 0% at ATP EC20, 100% at ATP max | activation, % at 3 µM | 360,000 tested, 0.02% active | AID 602247;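 active means activation above the run cutoff, the mean activation of all test compounds plus 3 SD, cut at about 40% in these data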;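 further: peak over basal fluorescence ratio in a 140 s read after ATP addition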
CHRM1 antagonist – human CHRM1 antagonism. P11229. CHO-K1 hM1, Fluo-8 calcium fluorescence, ACh EC80 antagonist. inhibition, % at 3 µM. 360,000 tested, 1.3% active. AID 588852;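 active means percent inhibition above its own plate's cutoff, namely the mean of that plate's compound wells plus 3 SD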;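 further: peak over basal fluorescence ratio during 140 s after agonist addition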
Target sequence (P11229 whole entry, looked up): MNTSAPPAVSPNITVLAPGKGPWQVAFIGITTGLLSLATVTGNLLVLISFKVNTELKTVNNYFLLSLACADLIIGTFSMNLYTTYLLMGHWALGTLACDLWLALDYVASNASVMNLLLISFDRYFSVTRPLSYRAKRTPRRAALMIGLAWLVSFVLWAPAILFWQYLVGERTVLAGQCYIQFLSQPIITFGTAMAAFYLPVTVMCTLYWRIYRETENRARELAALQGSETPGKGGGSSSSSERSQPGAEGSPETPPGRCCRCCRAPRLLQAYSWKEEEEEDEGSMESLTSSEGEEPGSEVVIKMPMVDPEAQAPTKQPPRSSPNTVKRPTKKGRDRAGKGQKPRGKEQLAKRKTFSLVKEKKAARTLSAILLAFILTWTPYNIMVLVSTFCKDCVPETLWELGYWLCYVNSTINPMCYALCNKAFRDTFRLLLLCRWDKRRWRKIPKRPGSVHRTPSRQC
CHRM1 PAM – positive allosteric modulators of human M1 muscarinic receptor; 360,000 tested, 0.088% active; P11229; activation, % at 3 µM; AID 588819; CHO-K1 hM1, Fluo-8 calcium fluorescence, ACh EC20; 0% = ACh EC20, 100% = maximal ACh; in the data active means activation above about 19%, passing the limit was not always enough
M1 ag – activates human CHRM1 receptor. P11229. CHO-K1 hM1, Fluo-8 calcium fluorescence, agonist mode; 0% DMSO, 100% acetylcholine EC100. activation, % at 3 µM. 360,000 tested, 0.33% active. AID 588814;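 active means activation above the run's mean compound activation plus 3 SD, cut at about 16% in these data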;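 further: peak over basal fluorescence ratio within a 140 s kinetic read after compound addition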
Numbers stand for hits; . = inactive; / = not tested or not shown. Hits are enriched below; roughly 2.3% of the tested compounds scored in any of these assays.

SMILES	CHO-K1 Ca antag	CHO-K1 Ca ag	CHO-K1 Ca PAM	CHRM1 antagonist	CHRM1 PAM	M1 ag
CC[n+]1c(/C=C2\Sc3ccccc3N2C)ccc2cccc(C)c21	30.9	18.7	.	53.8	.	21.7
COc1cc(/C=N/n2nnnc2N)ccc1OCC(N)=O	.	.	.	.	.	.
CC1CCCCN1CCNC(=O)CC1Oc2ccccc2NC1=O (stereo unspecified)	.	.	.	36	.	.
COc1cccc(CN2CCCN(S(=O)(=O)c3ccc(Br)cc3)CC2)c1	.	.	.	37.3	.	.
COc1ccc(OC)c(C2C(C#N)=C(N)Oc3c2c(C)nn3-c2ccc(C)cc2)c1 (stereo unspecified)	28	.	.	.	.	.
Cc1cc(C)n(-c2cccc3cccnc23)n1	.	.	.	.	.	.
O=[N+]([O-])c1ccc(NC2CCN(Cc3ccccc3)CC2)c([N+](=O)[O-])c1	.	.	.	.	.	.
O=S(=O)(NC1CCCCC1)c1ccc(N2CCOCC2)nc1	.	19	.	.	.	.
Cc1ccccc1N=C/C=C1\N(C)c2ccccc2C1(C)C	.	.	.	25.2	.	.
O=C(CN1CCC(O)CC1)N1c2ccccc2C=Cc2ccccc21	.	.	.	47.0	.	.
COc1ccc(CNC(=O)CCC(=O)n2ncc3cc(C)ccc32)cc1	24	.	.	.	.	.
N#CCC1(O)C(=O)N(Cc2ccccc2)c2ccccc21 (stereo unspecified)	.	.	.	/	/	/
O=C(NC(NC(=S)Nc1ccccc1Cl)C(Cl)(Cl)Cl)c1cccc(Cl)c1 (stereo unspecified)	23.9	.	.	.	.	.
Cc1ccc(N2CCN(CCc3nc4cc(NC(=O)c5ccco5)ccc4n3C)CC2)cc1	.	.	.	25	.	.
Cc1ccc(N2C(=O)[C@@H]3C(C(=O)CCN4C(=O)c5ccccc5C4=O)=NN[C@@H]3C2=O)cc1	.	.	.	.	.	.
Cc1c(C(=O)OCC(C)(C)CN(C)C)oc2ccccc12	.	.	.	53	.	.
COc1ccccc1-[n+]1c(C)cc(/C=C2\Sc3ccccc3N2C)cc1C	51.5	33.8	.	82.8	.	36.1
O=C(COC(=O)CNC(=O)c1ccc(Br)o1)Nc1ccc2c(c1)OCCO2	.	.	.	.	.	.
O=C(NCCCN1CCOCC1)c1ccc(Sc2cccc(Cl)c2)c([N+](=O)[O-])c1	.	.	.	83	.	.
CC1(C(=O)Nc2ccc3[nH]ncc3c2)CCN1C(=O)C1(c2ccccc2)CC1 (stereo unspecified)	.	.	.	.	.	.
O=C(NCCN1CCOCC1)C1CCN(c2ncnc3c2sc2cccc(F)c23)CC1	.	.	.	.	.	.
CC(C)N1CCC(=O)NC1=O	.	.	.	.	.	.
COc1cccc(NC(=O)CCc2nc(-c3ccccc3F)no2)c1	.	.	.	.	.	.
CCCCCCCCCn1ccc(=N)cc1	.	.	.	40	.	.
Cc1ccnc(N/C=C(\C#N)c2nc(-c3cccc(Br)c3)cs2)c1	38.9	84.5	.	43.2	.	161.4
SMILES	CHO-K1 Ca antag	CHO-K1 Ca ag	CHO-K1 Ca PAM	CHRM1 antagonist	CHRM1 PAM	M1 ag
O=C(O)[C@@H](c1ccccc1)N1Cc2ccccc2C1=O	30	.	.	.	.	.
Oc1ccc2ccccc2c1C=Nc1ccccc1Br	.	.	.	.	.	.
Cc1cc(C)c2c(CN3CCN(CCO)CC3)cc(=O)oc2c1	29.4	.	.	.	.	.
COc1ccc(N2CCN(C(=O)CCc3nnc4ccc(N5CCCC5)nn34)CC2)cc1	.	.	.	.	.	.
Cc1ccc2c(c1)[C@H]1[C@H](CO2)[C@H](c2ccccc2)[C@]2(C)C(=O)Nc3ccc(Cl)cc3C(=O)N12	.	.	.	35.2	.	.
CC(C)Cn1c(SCC(=O)Nc2ccc3[nH]c(=O)[nH]c3c2)nc2ccccc2c1=O	.	.	.	.	.	.
O=C(NC1CCC1)C1CCC(=O)N(Cc2ccc(Cl)cc2)C1 (stereo unspecified)	.	.	.	.	.	.
COc1ccc(F)cc1S(=O)(=O)NC1CC(C)(C)NC(C)(C)C1	27.7	.	.	.	.	.
O=C(O)c1ccc(N=Nc2c(O)ccc3ncccc23)cc1	.	.	.	.	.	.
Cc1cccn2c(=O)c(/C=C(\C#N)C(=O)NCc3ccco3)c(N3CCCC(C)C3)nc12 (stereo unspecified)	.	.	.	.	.	.
Cc1cc(C)n(-c2nc(NC(C)(C)C)nc(NC(C)(C)C)n2)n1	.	.	.	.	.	.
CC(C)[C@@H]1CC[C@@H](C)C[C@H]1O	.	.	.	.	.	.
Cc1c(C(=O)OC(C)C(C)C[N+](C)(C)C)oc2ccccc12 (stereo unspecified)	.	.	.	99	.	.
NS(=O)(=O)OCc1ccc(C(F)(F)F)cc1	.	.	.	.	.	.
O=C(NCc1cccc(Cl)c1)C1Cc2c(-c3ccccc3)ccnc2O1 (stereo unspecified)	.	.	.	.	.	.
CCOC(=O)NC(=O)/C(C#N)=N/Nc1ccc(F)cc1	27.3	.	.	.	.	.
Fc1cccc2sc(N3CCCC3)nc12	.	.	.	.	.	.
O=C(NNS(=O)(=O)c1ccc2ccccc2c1)C1CCN(Cc2ccccc2)CC1	.	.	.	84.8	.	.
O=C(Nc1ccc(Br)c(Cl)c1)c1ccco1	.	.	.	.	.	.
CC1CCCN(CCOCCOc2ccc(Cl)cc2Br)C1 (stereo unspecified)	.	.	.	66	.	.
COC(=O)c1ccc(CO/N=C(\NC(C)=O)c2nonc2NC(C)=O)cc1	.	.	.	.	.	17.0
COc1ccc(CN(CCNC(=O)CCCCC(=O)NCCN(Cc2ccc(OC)cc2)C(C)C)C(C)C)cc1	.	.	.	73.5	.	.
CCOC(=O)CC1COCCN1C(=O)CCc1nnc(-c2ccsc2)o1 (stereo unspecified)	.	.	.	.	.	.
COc1ccc(-c2cc(C(F)(F)F)nc(SCC(=O)Nc3cc(C)on3)n2)cc1OC	25	.	.	.	.	.
CCC1(c2ccccc2)NC(=O)N(CC(=O)Nc2ccccc2N2CCCC2)C1=O (stereo unspecified)	.	.	.	.	.	.
O=c1[nH]c(-c2ccccc2)nc(CN2CCCCC2)c1O	.	.	.	.	29.2	.
Cc1ccc(N/C(N)=N/c2nc(C)cc(C)n2)cc1	.	.	.	.	.	.
CCN(CC(=O)NCc1cccs1)CC(=O)Nc1cccc(S(N)(=O)=O)c1	.	.	.	.	.	.
CC1=Nc2ccccc2/C1=C/c1nc(-c2ccc(C)s2)oc1O	.	.	.	.	.	.
